Keap1-Nrf2 PPI = Keap1-Nrf2 (human) interaction inhibition | Keap1 Kelch-Nrf2 peptide fluorescence polarization, 1536-well | inhibition, % at 9.4 µM | AID 504523 | Q14145 | actives 0.15% (n = 340,000); in the data active = inhibition above about 12%;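 note: human Keap1 Kelch domain with fluorescein labeled Nrf2 9mer peptide probe; higher means more block of Keap1 binding to Nrf2 peptide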
Target sequence (Q14145 whole entry, looked up, the tested form may be a part): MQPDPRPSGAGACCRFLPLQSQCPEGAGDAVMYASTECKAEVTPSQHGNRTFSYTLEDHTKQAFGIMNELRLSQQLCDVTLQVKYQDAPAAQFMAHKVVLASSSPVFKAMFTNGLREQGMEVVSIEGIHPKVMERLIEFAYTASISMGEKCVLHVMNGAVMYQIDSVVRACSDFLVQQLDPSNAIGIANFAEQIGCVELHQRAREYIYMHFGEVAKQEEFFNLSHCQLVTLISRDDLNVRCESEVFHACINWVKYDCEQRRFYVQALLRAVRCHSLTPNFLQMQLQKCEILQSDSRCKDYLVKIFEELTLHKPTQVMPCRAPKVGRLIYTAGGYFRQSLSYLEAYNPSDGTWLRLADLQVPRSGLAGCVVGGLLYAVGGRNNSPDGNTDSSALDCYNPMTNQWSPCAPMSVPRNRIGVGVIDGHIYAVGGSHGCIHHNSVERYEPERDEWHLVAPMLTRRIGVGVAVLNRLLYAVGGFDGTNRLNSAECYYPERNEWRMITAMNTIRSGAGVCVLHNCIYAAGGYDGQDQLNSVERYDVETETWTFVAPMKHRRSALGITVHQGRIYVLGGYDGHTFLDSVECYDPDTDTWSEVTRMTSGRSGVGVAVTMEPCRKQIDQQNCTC
CRFBP-R2 agonist = agonists of human CRF-binding protein/CRF-R2 receptor complex | HEK293 CRF-R2/CRF-BP, calcium dye fluorescence (FLIPR); percent of saturating CRF peptide response | activation, % at 13.2 µM | actives 0.46% (n = 350,000);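 active = activation of at least 50%, plus an integration ratio under a set limit after plate pattern correction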
CRFBP-R2 block = antagonists of CRF-binding protein/CRF-R2 receptor complex; HEK293 CRF-R2/CRF-BP, CRF-induced calcium fluorescence; inhibition, % at 11.8 µM; actives 0.59% (n = 350,000); AID 588475;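 active = inhibition of the ligand-induced calcium signal above about 50% at the single tested concentration, limit read from the data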
cardiac RTF act = increases calcium sensitivity of human cardiac regulated thin filaments; actives 0.24% (n = 340,000); IANBD-labeled TnC RTF fluorescence at EC20 calcium; 0% EC20 calcium, 100% full calcium; activation, % at 7.2 µM; AID 493008; P19429+P45379;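 active = activation above the mean over all tested compounds plus 3 SD, cut at about 30% in these data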;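 note: rise in fluorescence read as greater calcium sensitivity of cardiac thin filaments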
LANA DNA inh = inhibitors of KSHV LANA C-terminal domain DNA binding. MBP-C-LANA/FAM-LBS DNA binding, fluorescence polarization. inhibition, % at 9 µM. actives 0.078% (n = 340,000). AID 504423;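 active = highest replicate inhibition at or above 60% at 9 µM, even if other replicates fall short; inactive = all replicates below 60% inhibition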
RTF Ca sens inh = cardiac RTF calcium desensitization. P19429+P45379. IANBD-labeled cardiac RTF, Ca2+ fluorescence. inhibition, % at 7.15 µM. actives 0.12% (n = 340,000). AID 493244;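 active = inhibition above the mean inhibition of all tested compounds plus 3 SD, cut at about 17% in these data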;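 note: assay run at fixed EC70 calcium of 1.6 mM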
Of the large screens only hits and unclear results are named; the others gave an inactive call. In the library only some 1.3% were active in any assay of this set; here they are far more common.

CCc1ccc(-c2nc(CN3CCC(C(=O)N4CCN(c5ccccn5)CC4)CC3)c(C)o2)cc1	none
O=C(CNC(=O)c1ccccc1)OCC(=O)N1N=C(c2ccc(Cl)cc2)CC1c1ccco1 (centres undefined)	none
COc1ccccc1C(=O)C1CCCN(C(=O)c2cccc(-n3cccn3)c2)C1 (centres undefined)	none
CC(=O)N1CCc2ccc(S(=O)(=O)N3CCN(C)CC3)cc21	CRFBP-R2 agonist 203
CNC(=O)c1c(NC(=O)c2ccc(S(=O)(=O)N(C)c3ccccc3)cc2)sc2c1CCN(C(C)C)C2	CRFBP-R2 agonist 160 (no result: Keap1-Nrf2 PPI, cardiac RTF act, LANA DNA inh, RTF Ca sens inh)
CCN(CC)c1ccc2cc(-c3nc(-c4cc5ccccc5oc4=O)cs3)c(=O)oc2c1	CRFBP-R2 agonist 195, cardiac RTF act 95
Cc1ccccc1COc1ccc(/C(O)=C2/C(=O)C(=O)N(CCCn3ccnc3)C2c2ccco2)cc1 (centres undefined)	CRFBP-R2 block 54
CCCCC(=O)NC(=S)NNC(=O)c1ccc(OC)cc1	CRFBP-R2 agonist 85.3
CCOC(=O)Cn1ccc(O)c(Cc2ccc(Cl)cc2Cl)c1=O	none
CCOC(=O)C1(C(=O)OCC)C(c2ccccc2)CC(O)N1C(C)=O (centres undefined)	none
CCn1c(Cc2ccccc2)nnc1SCC(=O)Nc1nccs1	none
O=c1c(Sc2ccccc2)c(C(F)(F)F)[nH]n1-c1ccccc1	CRFBP-R2 block 80.7
CC(=O)Nc1ccc(S(=O)(=O)Nc2nc3ccccc3nc2Nc2ccc(N)cc2)cc1	none
CC1CCCC(C)N1C(=O)COC(=O)c1cccs1 (centres undefined)	CRFBP-R2 block 61.8
Nc1nnn(CC(=O)N/N=C/c2ccccc2Cl)n1	none (no result: cardiac RTF act, RTF Ca sens inh)
Cc1[nH]n(-c2ccccc2)c(=O)c1/C=N/NC(=O)c1cccc([N+](=O)[O-])c1	none
CC(=O)Nc1ccc(SCC(=O)NCC2(N3CCCCC3)CCCCC2)cc1	none
CC(=O)N1CCN(c2ccc(NC(=O)c3ccccc3Cl)cc2)CC1	none
Cc1ccccc1C(=O)NNC(=S)NC(=O)c1ccccc1	CRFBP-R2 agonist 160
N#Cc1cccc(S(=O)(=O)Nc2c(NC3CCCCC3)c3ccccc3oc2=O)c1	none
CCOc1ccc(NC(=S)N2CCC(C(O)(c3ccccc3)c3ccccc3)CC2)cc1	CRFBP-R2 block 55.6
COc1cc(OC)nc(/N=C/NO)n1	none (no result: Keap1-Nrf2 PPI, cardiac RTF act, LANA DNA inh, RTF Ca sens inh)
O=C1N(c2ccccc2)C2CS(=O)(=O)CC2N1c1ccc(Cl)c(Cl)c1 (centres undefined)	none
O=C(c1ccc(F)cc1)N(Cc1ccco1)C1CCS(=O)(=O)C1 (centres undefined)	none
COc1ccc(-c2cccc(NS(=O)(=O)c3cccc([N+](=O)[O-])c3)c2)nn1	CRFBP-R2 block 58.0
O=C(c1ccc(Cl)c(S(=O)(=O)Nc2ccccc2C(=O)N2CCc3ccccc3C2)c1)N1CCc2ccccc2C1	CRFBP-R2 block 53.8
CCN(CC(=O)Nc1ccccc1C(F)(F)F)C(=O)c1cc(-c2ccccc2)nn1-c1ccccc1	none (no result: Keap1-Nrf2 PPI, LANA DNA inh)
CCOc1ccc(NC(=O)CCN2C(=O)C3CCCCC3C2=O)cc1OCC (centres undefined)	none
Cc1ccc(O)c(C(=O)c2cc(C#N)c(=O)n(Cc3ccccc3)c2)c1	none
Cc1ccccc1NS(=O)(=O)c1ccc(C(=O)N(C)CC(=O)Nc2ccccc2Br)cc1	CRFBP-R2 block 88
Cc1ccc2c(c1)[nH]c1c(=O)n(Cc3ccco3)cnc12	CRFBP-R2 agonist 83.5
CCOC(=O)C1=C(C)Nc2nnnn2C1c1cccnc1 (centres undefined)	none
CN(C(=O)COC(=O)CCc1nc2ccccc2c(=O)[nH]1)C1CCS(=O)(=O)C1 (centres undefined)	CRFBP-R2 block 53
CCOC(=O)C1=NN(C(=O)c2ccc(C)cc2)C(O)(c2ccc(Cl)cc2)C1 (centres undefined)	CRFBP-R2 agonist 90
Cc1ccccc1CS(=O)(=O)c1ccc(C(=O)N2CCOCC2)cc1[N+](=O)[O-]	none
CSc1ncccc1C(=O)NCc1ccc(C)cc1	none
O=c1c2c(C(F)(F)F)cc(C(F)(F)F)nc2[nH]n1-c1ccccc1	none

Compound activity (PubChem BioAssay)
